“And” between values parts separate entries of the source, which are not always exact repeats. Identical values can stand only once. Some structures have more than one record in an assay (separate samples or runs), and their calls can disagree. The source made the active and inactive calls. Rule for the calls: active = hit-call score of the fitted dose curve at least 0.9, where 1 is the maximum; inactive = score below 0.9.

A short description of the test: ATG_AP_1_CIS: Attagene CIS-FACTORIAL HepG2 Assay for human Activator Protein 1 (AP-1) (AID 2282931). Particulars: HepG2 Attagene cis-factorial AP-1 reporter mRNA; actives raise or lower the signal. The procedure:
ATG_CIS is a cell-based, multiplexed-readout assay that uses HepG2, a human liver cell line, with measurements taken at 24 hours after chemical dosing in a 24-well plate.ATG_AP_1_CIS is one of 52 assay component(s) measured or calculated from the ATG_CIS assay. It is designed to make measurements of mRNA induction, a form of inducible reporter, as detected with fluorescence intensity signals by Reverse transcription polymerase chain reaction (RT-PCR) and Capillary electrophoresis technology.Data from the assay component ATG_AP_1_CIS was analyzed into 1 assay endpoint. This assay endpoint, ATG_AP_1_CIS, was analyzed with bidirectional fitting relative to DMSO as the negative control and baseline of activity. Using a type of inducible reporter, measures of mRNA for gain or loss-of-signal activity can be used to understand the reporter gene at the transcription factor-level as they relate to the gene FOS and JUN. Furthermore, this assay endpoint can be referred to as a primary readout, because this assay has produced multiple assay endpoints where this one serves a reporter gene function. To generalize the intended target to other relatable targets, this assay endpoint is annotated to the dna binding intended target family, where the subfamily is basic leucine zipper.
Human liver HepG2 cells are transiently transfected with multiple reporter transcription units (MRTUs) in 6-well plates using FuGene 6 reagent (Roche; 3 ml FuGene/1 mg DNA). The MRTU constructs are regulated by a cis-regulating element (promoter). […] A major difference between the CIS and TRANS system is that in CIS activities of endogenous TFs are measured, whereas the TRANS assay evaluates changes in activities of exogenous, chimeric NR-Gal4 proteins. […] At the end of 24 hour incubation, total RNA was isolated using TriZol reagent (Invitrogen). The isolated RNA is then reverse-transcribed using oligo(dT) primer and Mo-MLV reverse transcriptase (Invitrogen) with DNAse I (Ambion) treatment for 30 min. The one-tenth of the produced cDNA was amplified by PCR using Taq DNA polymerase (Invitrogen) and two reporter sequence-specific primers. The PCR products were fluorescently labeled by primer extension with 6-arboxyfluorescein (6-FAM) 5'-labeled reporter sequence-specific primer (2 min at 95 C, 20 s at 68 C and 10 min at 72 C) and these products were digested with 5U of HpaI (New England Biolabs) for 2h at 37 C. The fragments were purified using Qiaquick PCR columns (Qiagen), analyzed on an ABI 3130xL genetic analyzer (Applied Biosystems) with peak positions identified by using a set of X-rhodamine (ROX)-labeled MapMarker1000 molecular weight standards (BioVentures). The raw capillary electrophoresis data was processed using Attagraph software (Attagene).
With `CN(C)C(=S)SSC(=S)N(C)C`, the compound was called inactive. The AC50 is the concentration at which the activity in the assay is half-maximal. `N#Cc1nn(-c2c(Cl)cc(C(F)(F)F)cc2Cl)c(N)c1S(=O)C(F)(F)F` (stereo not given): the AC50 was 9.67 µM (active) and the compound was called inactive. Take `Cc1c(F)c(F)c(COC(=O)C2C(/C=C(\Cl)C(F)(F)F)C2(C)C)c(F)c1F` (stereo not given): the result was inactive. `C=CCC1=C(C)C(OC(=O)C2C(C=C(C)C)C2(C)C)CC1=O` (stereo not given): the concentration at half-maximal activity (AC50) is 33.5 µM (active) [middle of 6 runs]. In the case of `COc1ccc(C(c2ccc(OC)cc2)C(Cl)(Cl)Cl)cc1`, the outcome was inactive; the AC50 is 39.8 µM (active) and 59.5 µM (active) and 34.4 µM (active).

With `CCOc1cc(Oc2ccc(C(F)(F)F)cc2Cl)ccc1[N+](=O)[O-]`, the AC50 is 22 µM (active). Consider `COC(=O)C=C(C)OP(=O)(OC)OC`, for which the result was inactive. `COC(=O)C(C)Oc1ccc(Oc2ccc(Cl)cc2Cl)cc1` (stereo not given): the result was inactive. Consider `CC(C)(C)c1ccc(CSc2cnn(C(C)(C)C)c(=O)c2Cl)cc1`, for which the AC50 is 0.0997 µM (active).

In the case of `C=CC1(C)OC(=O)N(c2cc(Cl)cc(Cl)c2)C1=O` (stereo not given), the compound was classed as inactive. On to `CON(C)C(=O)Nc1ccc(Cl)c(Cl)c1`, for which the call was inactive. Same read-out and setting: in the case of `CCNc1nc(Cl)nc(NC(C)C)n1` it was “inactive”; in that of `CCON=C(CC)C1=C(O)CC(c2c(C)cc(C)cc2C)CC1=O` (stereo not given), “inactive”. Consider `CC(C)Oc1cc(-n2nc(C(C)(C)C)oc2=O)c(Cl)cc1Cl`, for which the AC50 was 21.8 µM (active). Regarding `CO/C=C(/C(=O)OC)c1ccccc1Oc1cc(Oc2ccccc2C#N)ncn1`, the AC50 is 9.92 µM (active) and the compound was called inactive. Turning to `Fc1ccc(Oc2ccnc3cc(Cl)cc(Cl)c23)cc1`, the call was inactive.

For the compound `COP(=S)(OC)Oc1nc(Cl)c(Cl)cc1Cl`, the result was inactive. `COC(=O)c1ccccc1C(=O)OC`: the outcome was inactive. As for `CCCCNC(=O)OCC#CI`, the result was inactive and the AC50 was 181 µM (active). For `COc1nc(C)nc(NC(=O)NS(=O)(=O)c2ccccc2CCC(F)(F)F)n1`, the call was inactive.

Turning to `CCCC1COC(Cn2cncn2)(c2ccc(Cl)cc2Cl)O1` (stereo not given), the AC50 is 50 µM (active) and the outcome was inactive.

Regarding `CCCCOC(=O)c1ccccc1C(=O)OCCCC`, the AC50 was 68.2 µM (active) and 85.6 µM (active); the result was inactive.

Take `O=C(O)COc1nc(Cl)c(Cl)cc1Cl`: the outcome was inactive. Regarding `Oc1ccccc1-c1ccccc1`, the compound was classed as inactive and the AC50 was 88.3 µM (active).

On to `CS/C(C)=N/OC(=O)N(C)SN(C)C(=O)O/N=C(\C)SC`, for which the call was inactive. As for `OC(c1ccc(Cl)cc1)(c1cncnc1)c1ccccc1Cl` (stereo not given), the result was inactive and the AC50 was 13.3 µM (active). Take `COc1nc(NC(C)C)nc(NC(C)C)n1`: the outcome was inactive. `C=CCC1=C(C)[C@@H](OC(=O)[C@@H]2[C@@H](C=C(C)C)C2(C)C)CC1=O`: the result was inactive. In the case of `CC(Oc1ccc(Cl)cc1Cl)C(=O)O` (stereo not given), the outcome was inactive. `C#CCOS(=O)OC1CCCCC1Oc1ccc(C(C)(C)C)cc1` (stereo not given): the AC50 is 1.55 µM (active). Take `COc1cnc(OC)n2nc(NS(=O)(=O)c3c(OCC(F)F)cccc3C(F)(F)F)nc12`: the call was inactive.

Take `CCc1nn(C)c(C(=O)NCc2ccc(C(C)(C)C)cc2)c1Cl`: the AC50 was 0.117 µM (active).

These data come from PubChem BioAssay (EPA / NIEHS).
